This is part of a sample that, as a whole, favours compounds with a hit. Of some 79,000 tested, about 15% had one in any assay. Activity calls are given as the source filed them. No stated cut-off is given here; in the data, active means growth inhibition above about 70%; inactive means the rest.
Test: NCI Yeast Anticancer Drug Screen. Data for the wt1 strain (AID 149);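 further: 0% = growth of vehicle-treated wt1 cultures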
Details: S. cerevisiae wt1 strain (SPY 50644) growth inhibition, hits give high values
Protocol: Growth inhibition of yeast strains with defined genetic alterations is measured as a screen for potential anti-cancer activity. Selected strains with alterations in DNA damage repair or cell cycle control were exposed to compounds and growth inhibition was measured relative to vehicle treated controls. The strain used in this assay is wt1

Measured: growth inhibition

O=C1C=C(NCCc2cc(Br)c(O)c(Br)c2)C(=O)c2ncccc21
active: at 100.0 µM 95%
inactive: at 1.2 µM 17% | at 3.7 µM 19% | at 11.0 µM 27% | at 33.0 µM 53%

COc1ccc(-c2cc(-c3cc(C)cc(Cl)c3O)nc3[nH]c(=S)[nH]c(=S)c23)cc1
inactive: at 1.2 µM 0% | at 3.7 µM -1% | at 11.0 µM 0% | at 33.0 µM 1% | at 100.0 µM 35%

Nc1cc2c(cc1N)-c1ccccc1C2=O
inactive: at 1.2 µM -2% | at 3.7 µM -3% | at 11.0 µM -4% | at 33.0 µM 3% | at 100.0 µM 36%

O=[N+]([O-])c1cc(Cl)ccc1S(=O)(=O)c1ccc(Cl)cc1[N+](=O)[O-]
active: at 33.0 µM 85% | at 100.0 µM 78%
inactive: at 1.2 µM -13% | at 3.7 µM -19% | at 11.0 µM 0%

N#CCC(=O)N/N=C(\c1ccccc1)C(c1ccccc1)C1(O)C(=O)Nc2c(Cl)ccc(Cl)c21 (stereo not given)
inactive: at 1.2 µM 0% | at 3.7 µM 0% | at 11.0 µM 0% | at 33.0 µM -1% | at 100.0 µM -3%

CCO/C=C1\SC(=S)N(c2ccc(OCC)cc2)C1=O
inactive: at 1.2 µM -36% | at 3.7 µM -51% | at 11.0 µM -50% | at 33.0 µM -34% | at 100.0 µM -33%

CCCCCCNCCCNc1c2ccccc2nc2cccc([N+](=O)[O-])c12
active: at 100.0 µM 92%
inactive: at 1.2 µM -2% | at 3.7 µM 0% | at 11.0 µM 8% | at 33.0 µM 59%

O=[N+]([O-])c1ccc(C(c2c[nH]c3ccccc23)c2c[nH]c3ccccc23)cc1
inactive: at 1.2 µM 12%
active: at 3.7 µM 97% | at 11.0 µM 96% | at 33.0 µM 92% | at 100.0 µM 89%

From PubChem BioAssay (NCI)
